The results in this text go back to PubChem BioAssay (Tox21).

Each structure is given as a SMILES string. Inconclusive results are not listed. Entries that show only a call come without a potency. Calls of active or inactive are those of the source. Calls follow the shape of the full dose curve.
Potency is read from the fitted curve at half-maximal effect.

The experiment is described as follows: qHTS assay to identify small molecule agonists of the endoplasmic reticulum stress response signaling pathway - cell viability counter screen (AID 1159517). Also: nearly all actives have a fitted effect of over 50% in size. The conditions noted are these: ESRE-bla HeLa viability, CellTiter-Glo luminescence, 5 h; series mostly up to 61 µM. From the text:
U.S. Tox21 Program National Center for Advancing Translational Sciences [NCATS] NIH Chemical Genomics Center [NCGC] U.S. Environmental Protection Agency [EPA] National Institutes of Environmental Health Sciences [NIEHS] National Toxicology Program [NTP] U.S. Food and Drug Administration [FDA] Tox21 Assay Overview: Endoplasmic Reticulum (ER) plays an important role in cellular signaling, protein folding/maturation, stress response, lipid biosynthesis, calcium storage and release etc. Under stress conditions, proteins in ER misfold or unfold, and leading to the expression of ER stress responsive genes. ER stress has been associated with a variety of pathophysiological conditions such as cancer, inflammation, neurodegenerative diseases, diabetes, ischemic heart disease etc. To identify the compounds that induce ER stress response, an ER stress reporter cell line, CellSensor ESRE-bla HeLa (Life Technologies, Carlsbad, CA) containing a beta-lactamase reporter gene under control of the Endoplasmic reticulum Stress Response Element (ESRE) was used to screen Tox21 10K compound library. The cytotoxicity of the Tox21 compound library against the ESRE-bla HeLa cell line was tested in parallel by measuring cell viability using the CellTiter-Glo assay in the same wells.
Tox21 Assay Protocol Summary: ESRE-bla HeLa cells were dispensed at 1,500 cells/6 uL of assay medium per well into black wall/clear-bottom 1536-well plates using a Multidrop Combi (ThermoFisher Scientific, Waltham, MA) dispenser. After the assay plates were incubated at 37 C and 5% CO2 for an overnight, 23 nL of compounds dissolved in DMSO, positive controls or DMSO only was transferred to the assay plate by a Pintool station (Kalypsys, San Diego, CA). The assay plates were incubated at 37 C and 5% CO2 for 5 hr. One uL of LiveBLAzer B/G FRET substrate (Life Technologies) was added using a FRD (Flying Reagent Dispenser, Aurora Discovery, San Diego, CA) and the plates were incubated at room temperature for 2 hr. Fluorescence intensity (405 nm excitation, 460 nm and 530 nm emissions) was measured using an Envision plate reader (PerkinElmer, Shelton, CT). For cytotoxicity, 4 ul/well of CellTiter-Glo reagent was added into the assay plates using an FRD. After 30 min incubation at room temperature, the luminescence intensity was measured using a ViewLux plate reader (PerkinElmer).
(qHTS replaces the single test concentration by a dilution series.)
In the case of `C=C(C)[C@@H]1CC=C(C=O)CC1`, the Potency entry is “inactive”.

For the compound `CC(CCc1ccccc1)NC(C)C(O)c1ccc(O)cc1` (stereo not given), the Potency entry was “inactive”.

In the case of `c1coc(-c2nc3ccccc3[nH]2)c1`, the Potency entry is “inactive”.

Regarding `CS(=O)(=O)c1cc(C(F)(F)F)ccc1C(=O)c1cnoc1C1CC1`, the Potency result is “inactive”.

On to `CCCCc1ccc(O)cc1`, for which the Potency result was “inactive”.

Regarding `CC(=O)[C@H]1CC[C@H]2[C@@H]3CC[C@H]4C[C@H](O)CC[C@]4(C)[C@H]3C(=O)C[C@]12C`, the Potency result is “inactive”.

`OCCSCSCCO`: the Potency entry is “inactive”.

With `Nc1n[nH]c(N)n1`, the Potency result is “inactive”.

With `CN1CCC(O)(c2ccc(F)cc2)C(C(=O)c2ccc(F)cc2)C1` (stereo not given), the Potency entry was “inactive”.

For the compound `OC(c1ccccc1)(c1ccccc1)C1CCNCC1`, the Potency entry is “inactive”.

With `CCC(=O)c1ccccc1`, the Potency entry was “inactive”.

Take `CCOC(=O)C(c1c(O)c2ccccc2oc1=O)c1c(O)c2ccccc2oc1=O`: the Potency result is “inactive”.

On to `C1CCC(C2CCCCC2)CC1`, for which the Potency result is “inactive”.

Regarding `O=C(O)c1cccc(Cl)c1`, the Potency result is “inactive”.

Turning to `C[N+](=O)[O-]`, the Potency result is “inactive”.

Consider `NC1=NC(=O)C(c2ccccc2)O1` (stereo not given), for which the Potency entry was “inactive”.

With `NC(=S)C(N)=S`, the Potency entry is “inactive”.

With `ClC(Br)Br`, the Potency entry was “inactive”.

On to `CCCCc1c(C)nc(NCC)[nH]c1=O`, for which the Potency result was “inactive”.

As for `CC(C)(C)NCC(O)c1cc(Cl)c(N)c(Cl)c1` (stereo not given), the Potency result is “inactive”.

Consider `CCOC(=O)NC(=S)Nc1ccccc1NC(=S)NC(=O)OCC`, for which the Potency entry was “inactive”.

`C=C(C)CN(CC)c1c([N+](=O)[O-])cc(C(F)(F)F)cc1[N+](=O)[O-]`: the Potency result was “inactive”.

For the compound `O=[N+]([O-])c1ccc(CBr)cc1`, the Potency was 27.2 µM (active).

Take `O=C(Nc1ccccc1)c1ccccc1I`: the Potency result was “inactive”.

`C[N+](C)=CCl`: the Potency entry is “inactive”.

Turning to `[As]#[In]`, the Potency entry is “inactive”.

For the compound `CCCSC(=O)Cl`, the Potency entry was “inactive”.

With `CN1C[C@@H](NS(=O)(=O)N(C)C)C[C@@H]2c3cccc4c3c(cn4C)C[C@H]21`, the Potency entry is “inactive”.

Turning to `CCC(=O)C(CCN(C)C)(c1ccccc1)c1ccccc1`, the Potency result is “inactive”.

In the case of `CCOP(=O)(N=C1SCCS1)OCC`, the Potency result is “inactive”.

For `O=C1OC(CCN2CCCCC2)OC1(c1ccccc1)c1ccccc1` (stereo not given), the Potency result is “inactive”.

For the compound `C=CC1CC=CCC1` (stereo not given), the Potency entry was “inactive”.

In the case of `CN/C(=N\[N+](=O)[O-])NCC1CCOC1` (stereo not given), the Potency result is “inactive”.

In the case of `COc1cc(OC)nc(NC(=O)NS(=O)(=O)c2ncccc2OCC(F)(F)F)n1`, the Potency entry was “inactive”.

In the case of `O=C(O)C(Br)CBr` (stereo not given), the Potency result was “inactive”.

Turning to `CCCCN(CCCCO)N=O`, the Potency result is “inactive”.

On to `CC(=O)CC(c1ccc(Cl)cc1)c1c(O)c2ccccc2oc1=O` (stereo not given), for which the Potency result is “inactive”.

As to `Fc1cc(Br)ccc1CBr`, the Potency result was “inactive”.

On to `C[C@@H]1CN(C2CCC(C#N)(c3ccc(F)cc3)CC2)CC[C@]1(C(=O)O)c1ccccc1` (stereo not given in full), for which the Potency result was “inactive”.

For `CCCSP(=O)(OCC)Oc1ccc(Br)cc1Cl` (stereo not given), the Potency entry was “inactive”.
